PubChem BioAssay AID1626 (SRMLSC, 2009)
In all, about 220,000 compounds went through this assay and about 2,000 (0.91%) were called active. Another 2% or so got no clear call; they are omitted. Only a sample is shown. Potency and affinity values are given separately. Values without a mark were called inactive. Rule as the data show it: inconclusive = inhibition above about 80% without an active follow-up result; inactive = below that; test concentration not stated here.

Test: M. tuberculosis H37Rv growth inhibitors, H37Rv strain (AID 1626);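 also: bacteria incubated seven days before Alamar blue readout; 0% = bacteria only wells and 100% = bacteria with antibiotic wells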
Conditions: hits give high values, concentration not given here
With `CC(O)CCC(=O)NNC1CC(=O)N(c2ccccc2)C1=O` (stereo not drawn) the inhibition was -8.86%.
In the case of `C=CCN(c1ccccc1)S(=O)(=O)c1cccc(C(=O)O)c1`, the inhibition is reported as -12.8%.
Work on `Cc1ccc(C)c(-n2nnnc2Sc2nc([N+](=O)[O-])nn2C)c1` yielded an inhibition of -10.2%.
Molecule `Cc1ccc(-n2nnnc2Sc2nc([N+](=O)[O-])nn2C)cc1` has an inhibition of 0.83%.
With `Cc1ccc(C2(c3noc(CN4CCC(c5ccncc5)CC4)n3)CCCC2)cc1` the inhibition was 13.7%.
With `O=CC1=C(N2CCOCC2)/C(=C\c2ccccc2)CC1` the inhibition was 0.77%.
For `O=C(O)c1ccc(N/N=C/C2=C(N3CCOCC3)C(=C\c3ccccc3)/CC2)cc1`, the inhibition was -3.9%.
`CC(=O)Nc1ccc(NC(=O)/C=C/c2cccc(C(F)(F)F)c2)cc1` showed an inhibition of 0.39%.
In the case of `CCc1ccc2c(c1)C(c1ccncc1)=NNC(c1ccccc1)=N2`, the inhibition is reported as 8.68%.
`CCCC(=O)Nc1nnc(SCC(=O)Nc2ccc3c(c2)OCO3)s1` gave an inhibition of 5.81%.
`CN1CCN(C(=O)c2ccc(CSc3nc4ccncc4n3Cc3ccc(F)cc3)cc2)CC1` showed an inhibition of -0.01%.
Molecule `COc1ccc2nc(C)cc(C(=O)O)c2c1` has an inhibition of 0.85%.
For `O=C(CN1CCN(C/C=C/c2ccccc2)CC1)Nc1ccccc1C(=O)NC1CC1`, the inhibition was -0.65%.
`O=C(CN1CCN(C/C=C/c2ccccc2)CC1)Nc1ccc(F)cc1F` showed an inhibition of -0.62%.
`COc1ccccc1NC(=O)C(C)N1CCN(C/C=C/c2ccccc2)CC1` (stereo not drawn) gave an inhibition of 11.9%.
`O=C(COc1ccccc1)N1CCN(C/C=C/c2ccccc2)CC1` showed an inhibition of -6.49%.
Molecule `O=C(COc1ccc(Cl)cc1)N1CCN(C/C=C/c2ccccc2)CC1` has an inhibition of 0.36%.
In the case of `COc1ccc(C)cc1NC(=O)CN1CCN(C/C=C/c2ccccc2)CC1`, the inhibition is reported as -3.7%.
`Cc1n[nH]c(=O)nc1NCc1ccc(Cl)cc1` gave an inhibition of 0.09%.
For `CC(C)(C)NC(=O)COC(=O)CCC(=O)c1ccc(F)cc1`, the inhibition was -0.61%.
`Cc1ccc(/C=N/NC(=O)CNC(=O)c2ccc(S(=O)(=O)N(C)C)cc2)cc1` gave an inhibition of -4.56%.
Work on `Cc1ccnc(NS(=O)(=O)c2ccc(NC(=O)/C=C/c3cccs3)cc2)n1` yielded an inhibition of 11.1%.
In the case of `CCOC(=O)C1C(c2ccccc2)NC(=S)NC1(C)O` (stereo not drawn), the inhibition is reported as 1.27%.
With `COc1ccc(Nc2ncc(C(=O)O)c3ccccc23)cc1` the inhibition was 5.05%.
Work on `Cc1cc2ccc(C)c(C)c2nc1SCC(=O)c1cccs1` yielded an inhibition of -3.91%.
`Nc1nc(NCC2CCCO2)nc(NCC2CCCO2)c1[N+](=O)[O-]` (stereo not drawn) gave an inhibition of -0.89%.
With `O=C(CCCCCN1C(=O)C2C3C=CC(C3)C2C1=O)Nc1nccs1` (stereo not drawn) the inhibition was -6.21%.
`CCc1cccc(C)c1NC(=S)N1CCCCC1c1cccnc1` (stereo not drawn) gave an inhibition of 1.2%.
Work on `CC(C)COC(=O)C(C#N)c1nc2ccccc2nc1N1CCN(Cc2ccc3c(c2)OCO3)CC1` (stereo not drawn) yielded an inhibition of 2.75%.
In the case of `COC(=O)C(C#N)c1nc2ccccc2nc1N1CCN(Cc2ccc3c(c2)OCO3)CC1` (stereo not drawn), the inhibition is reported as -4.28%.
For `CC(N=C1NC(C)(C)Cc2ccccc21)C(=O)O` (stereo not drawn), the inhibition was -3.94%.
In the case of `Cn1c(Cn2c(=O)sc3ccccc32)nnc1SCC(=O)NC1CCCC1`, the inhibition is reported as -8.44%.
Molecule `Cc1cc(C)n(C(=O)c2ccc([N+](=O)[O-])cc2N)n1` has an inhibition of -10.3%.
`Cc1cc(C)n(C(=O)c2ccccc2[N+](=O)[O-])n1` showed an inhibition of 6.43%.
Work on `CC1C=CCC2C(=O)N(c3ccc(Cl)cc3O)C(=O)C12` (stereo not drawn) yielded an inhibition of 10.7%.
Work on `COc1ccc2nc(/N=C(\N)NC(=O)C(C)(C)C)nc(C)c2c1` yielded an inhibition of 14.9%.
`Cc1ccc2nc(/N=C(\N)NC(=O)N3c4ccccc4Sc4ccccc43)nc(C)c2c1` gave an inhibition of 94.5%.
For `COc1ccc(CN(CC2CCC(C(=O)O)CC2)C(=S)Nc2cc(C)ccc2C)cc1` (stereo not drawn), the inhibition was 4.91%.
With `O=C(NC1CSC/C1=N\O)c1ccccc1` (stereo not drawn) the inhibition was -2.37%.
Work on `COc1ccc(/C=C/C(=O)c2ccc(Cl)cc2)c(OC)c1` yielded an inhibition of 7.24%.
In the case of `O=C(/C=C/c1ccccc1Cl)c1ccc(O)cc1`, the inhibition is reported as 36.8%.
Work on `COc1ccccc1/C=C/C(=O)c1ccc(Cl)cc1` yielded an inhibition of 19.9%.
Molecule `COc1ccccc1/C=C/C(=O)c1ccccc1` has an inhibition of 5.69%.
`Cc1nc2nc(SCC(=O)C(C)(C)C)[nH]c2cc1Br` showed an inhibition of -3.7%.
`CC(C)(C)c1cc(NC(=O)c2cccc([N+](=O)[O-])c2)no1` showed an inhibition of 4.63%.
`CC1(c2nnc(-c3ccccc3)o2)CC(c2ccc(F)cc2)=NO1` (stereo not drawn) gave an inhibition of -2.41%.
`CCOC(=O)c1ccc(N=c2sc(C(=O)OC)cc(=O)n2-c2ccc(C(=O)OCC)cc2)cc1` gave an inhibition of 63.5%.
With `COC(=O)c1ccc(N=c2sc(C(=O)OC)cc(=O)n2C)cc1` the inhibition was 7.67%.
